Measured values from paper PMC5700166.
Positions count from the first letter of the chain named.

Key:
Assay in all cases: protein-binding microarray (PBM); PBM: ~300 nM protein, 6 mM HEPES pH 7.8, 80 mM KCl, 0.5 mM EDTA, 0.5 mM EGTA, 6% glycerol, 35 ng/ul poly-dIdC, 1% milk, 1 h, room temperature; Ap Aiptasia and Nv Nematostella (sea anemones) / Co Capsaspora / Aq Amphimedon (sponge) / Dm Drosophila / Hu human; RHD is the Rel homology domain; high values mean tight binding
Conditions in all cases: dsDNA, one strand shown
GST-Ap-NF-kB RHD = molecular target: T1, GST-Ap-NF-kB RHD (Exaiptasia pallida (Aiptasia), UniProt A0A913YAJ5 2-422)
T1 sequence: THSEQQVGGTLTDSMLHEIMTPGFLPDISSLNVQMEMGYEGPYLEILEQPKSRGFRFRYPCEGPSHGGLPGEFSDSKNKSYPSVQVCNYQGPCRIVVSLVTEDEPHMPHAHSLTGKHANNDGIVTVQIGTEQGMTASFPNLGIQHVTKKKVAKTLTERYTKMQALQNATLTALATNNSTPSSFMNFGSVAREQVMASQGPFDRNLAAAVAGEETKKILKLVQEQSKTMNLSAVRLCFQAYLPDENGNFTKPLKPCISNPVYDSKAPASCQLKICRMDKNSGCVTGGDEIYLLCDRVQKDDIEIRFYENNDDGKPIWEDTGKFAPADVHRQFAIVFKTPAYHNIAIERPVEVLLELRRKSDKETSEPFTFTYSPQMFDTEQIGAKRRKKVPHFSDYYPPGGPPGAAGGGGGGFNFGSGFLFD

[1] = molecular target: T2, GST-Nv-NF-kB (Cys allele) (Nematostella vectensis, UniProt E5G601 2-411)
T2 sequence: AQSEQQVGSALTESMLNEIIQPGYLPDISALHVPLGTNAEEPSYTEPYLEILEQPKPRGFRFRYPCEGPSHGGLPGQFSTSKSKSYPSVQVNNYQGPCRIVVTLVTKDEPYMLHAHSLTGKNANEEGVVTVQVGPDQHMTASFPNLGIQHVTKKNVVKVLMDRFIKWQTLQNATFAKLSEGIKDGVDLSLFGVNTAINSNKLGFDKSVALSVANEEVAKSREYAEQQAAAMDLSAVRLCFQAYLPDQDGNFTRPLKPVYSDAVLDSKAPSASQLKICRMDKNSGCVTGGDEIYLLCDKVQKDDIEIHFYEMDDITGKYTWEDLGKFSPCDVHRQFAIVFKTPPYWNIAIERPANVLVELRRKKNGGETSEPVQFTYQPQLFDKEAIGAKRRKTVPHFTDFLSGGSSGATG

[2] = molecular target: T3, GST-Nv-NF-kB (Ser allele) (Nematostella vectensis, UniProt A7UNT2 2-411)
T3 sequence: T2 sequence with Q21R, C66S, S207N, E215Q, V217A, E225K, A268E, D399E

GST-Co-NF-kB = molecular target: T4, GST-Co-NF-kB (Capsaspora owczarzaki, UniProt F1ARL5 200-546)
T4 sequence: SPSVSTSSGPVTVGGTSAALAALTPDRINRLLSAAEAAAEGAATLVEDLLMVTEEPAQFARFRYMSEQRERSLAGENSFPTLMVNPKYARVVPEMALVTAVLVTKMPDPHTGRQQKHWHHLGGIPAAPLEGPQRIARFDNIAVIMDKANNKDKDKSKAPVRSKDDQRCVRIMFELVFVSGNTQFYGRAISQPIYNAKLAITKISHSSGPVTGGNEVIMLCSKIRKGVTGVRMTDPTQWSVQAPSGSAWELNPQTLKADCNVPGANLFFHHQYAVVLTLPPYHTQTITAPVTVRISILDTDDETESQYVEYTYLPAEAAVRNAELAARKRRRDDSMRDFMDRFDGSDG

GST-Dm-Relish = molecular target: T5, GST-Dm-Relish (Drosophila melanogaster, UniProt Q94527 99-473)
T5 sequence: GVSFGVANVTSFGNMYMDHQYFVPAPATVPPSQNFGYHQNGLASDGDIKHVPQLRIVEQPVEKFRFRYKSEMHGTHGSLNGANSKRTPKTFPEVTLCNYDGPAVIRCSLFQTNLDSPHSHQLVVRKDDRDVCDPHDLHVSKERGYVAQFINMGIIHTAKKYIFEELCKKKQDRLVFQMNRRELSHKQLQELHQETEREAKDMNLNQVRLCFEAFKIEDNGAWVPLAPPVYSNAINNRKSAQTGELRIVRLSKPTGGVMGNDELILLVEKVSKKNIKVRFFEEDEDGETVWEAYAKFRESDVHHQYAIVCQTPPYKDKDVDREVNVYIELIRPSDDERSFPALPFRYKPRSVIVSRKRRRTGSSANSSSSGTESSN

GST-Aq-NF-kB = molecular target: T6, GST-Aq-NF-kB (Amphimedon queenslandica, UniProt A9Y5G7 2-389)
T6 sequence: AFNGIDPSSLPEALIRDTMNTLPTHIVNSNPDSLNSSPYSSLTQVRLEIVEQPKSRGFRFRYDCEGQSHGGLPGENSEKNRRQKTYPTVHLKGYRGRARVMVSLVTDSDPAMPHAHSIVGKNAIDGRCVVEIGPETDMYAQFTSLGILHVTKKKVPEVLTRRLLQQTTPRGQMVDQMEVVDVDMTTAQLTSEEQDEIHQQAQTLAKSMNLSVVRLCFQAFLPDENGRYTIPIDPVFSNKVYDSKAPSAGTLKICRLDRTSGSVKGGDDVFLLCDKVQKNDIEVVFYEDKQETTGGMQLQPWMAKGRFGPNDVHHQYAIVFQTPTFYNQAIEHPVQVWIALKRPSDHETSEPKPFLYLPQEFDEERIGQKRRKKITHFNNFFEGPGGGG

GST-Hu-p50 = GST-Hu-p50 (Homo sapiens, UniProt P19838 7-356)
GST-Hu-p50, sequence (P19838 7-356): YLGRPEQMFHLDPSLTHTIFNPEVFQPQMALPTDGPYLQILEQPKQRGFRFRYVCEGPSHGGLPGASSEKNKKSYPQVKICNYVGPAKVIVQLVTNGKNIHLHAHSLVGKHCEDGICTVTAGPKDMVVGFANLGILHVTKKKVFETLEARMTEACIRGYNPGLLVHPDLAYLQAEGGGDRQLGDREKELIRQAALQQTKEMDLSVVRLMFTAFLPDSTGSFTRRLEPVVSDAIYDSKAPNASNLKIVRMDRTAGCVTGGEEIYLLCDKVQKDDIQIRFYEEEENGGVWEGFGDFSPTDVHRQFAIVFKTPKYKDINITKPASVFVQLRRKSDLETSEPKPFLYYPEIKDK

Sequence	binding signal (GST-Ap-NF-kB RHD) [z-score]	binding signal [1] [z-score]	binding signal [2] [z-score]	binding signal (GST-Co-NF-kB) [z-score]	binding signal (GST-Dm-Relish) [z-score]	binding signal (GST-Aq-NF-kB) [z-score]	binding signal (GST-Hu-p50) [z-score]
CCGATTAACATCAGGGAAGCCCCTGATGTTAATCGGGTCTTGATTCGCTTGACGCTGCTG	9.42	10.8	7.12	1.97	10.3	9.75	6.02
CCGATTAACATCAGACATCCCCCTGATGTTAATCGGGTCTTGATTCGCTTGACGCTGCTG	5.54	5.65	5.36	3.71	5.06	5.17	4.88
CCGATTAACATCAACTTTCCCCCTGATGTTAATCGGGTCTTGATTCGCTTGACGCTGCTG	7.6	7.45	9.1	9.36	3.9	6.57	6.16
CCGATTAACATCAAAATTGCCCCTGATGTTAATCGGGTCTTGATTCGCTTGACGCTGCTG	3.3	4.73	5.76	3.12	2.43	4.55	5.1
CCGATTAACATCAGGGGAACTACTGATGTTAATCGGGTCTTGATTCGCTTGACGCTGCTG	6.92	6.99	7.41	5.65	9.35	6.91	5.5
CCGATTAACATCAGGGAATTCTATGATGTTAATCGGGTCTTGATTCGCTTGACGCTGCTG	5.04	6.52	6.75	3.81	3.59	5.61	4.8
CCGATTAACATCAAAAAAGTCCCTGATGTTAATCGGGTCTTGATTCGCTTGACGCTGCTG	8.8	11.6	11.5	2.41	9.77	8.92	7.77
CCGATTAACATCAAATTTCCCGGTGATGTTAATCGGGTCTTGATTCGCTTGACGCTGCTG	4.14	4.99	4.8	6.34	3.56	4.88	4.39
CCGATTAACATCAGGGGGAAAAATGATGTTAATCGGGTCTTGATTCGCTTGACGCTGCTG	6.66	7.33	9.96	11.6	4.64	5.88	7.07
CCGATTAACATCAGGGGGAGGTATGATGTTAATCGGGTCTTGATTCGCTTGACGCTGCTG	4.66	4.16	5.35	6.26	2.41	3.87	4.35
CCGATTAACATCAGAGATTCCCCTGATGTTAATCGGGTCTTGATTCGCTTGACGCTGCTG	8.42	9.61	10.1	6.66	6.36	7.04	6.76
CCGATTAACATCAGGGGAGACCCTGATGTTAATCGGGTCTTGATTCGCTTGACGCTGCTG	6.47	4.51	4.3	3.35	6.91	6.37	3.38
CCGATTAACATCAAAATCCCAGTTGATGTTAATCGGGTCTTGATTCGCTTGACGCTGCTG	1.67	1.47	1.74	1.27	5.96	1.75	1.82
